Laboratory results: PubChem BioAssay (NCI)
About 83,000 compounds went through this panel and 20% of them were active in at least one assay; those are over-represented in the sample as a whole.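 For each line, cells grew in 96-well plates with the test compound present at a single concentration for 48 hours.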 Activity calls are given as the source filed them. The calls were made as follows: active = growth percent below 10; inactive = the rest.

Columns and labels:
Experiment in all cases: NCI-60 one-dose screen, 48 h (100 = growth as untreated, 0 = no growth, -100 = all killed)
[1] = system: SR leukemia; conditions: 10 µM unless noted
[2] = system: RPMI-8226 leukemia; conditions: 10 µM unless noted
[3] = system: OVCAR-8 ovarian; conditions: 10 µM unless noted
[4] = system: OVCAR-5 ovarian; conditions: 10 µM unless noted
[5] = system: OVCAR-4 ovarian; conditions: 10 µM unless noted
[6] = system: SK-OV-3 ovarian; conditions: 10 µM unless noted
[7] = system: IGROV1 ovarian; conditions: 10 µM unless noted
[8] = system: OVCAR-3 ovarian; conditions: 10 µM unless noted
[9] = system: HS 578T breast; conditions: 10 µM
[10] = system: NCI/ADR-RES ovarian; conditions: 10 µM unless noted

Measured: growth

CCN1CCN(c2cc(C)nc(N(CCCNc3ccnc4cc(Cl)ccc34)Cc3ccc4c(c3)OCO4)n2)CC1
active: [1] -40.3% | [2] -49.6% | [3] 9.03% | [7] 5.03% | [8] -26.9% | [9] -27.1%
inactive: [4] 50.2% | [5] 27.7% | [6] 72.1% | [10] 14.2%

CC12O[C@H](C[C@@H](OC(=O)CCC(=O)O)[C@H]1O)n1c3ccccc3c3c4c(c5c6ccccc6n2c5c31)C(=O)NC4=O
active: [1] 0.804% | [6] -8.63%
inactive: [2] 58.7% | [3] 37.7% | [4] 69.3% | [5] 68% | [7] 20.4% | [8] 27.9% | [9] 19.2% | [10] 58.7%

O=C(CNc1nnc(-c2ccc(Cl)cc2)o1)Nc1ccc(-c2nc3ccccc3s2)cc1
inactive: [1] 71.8% | [2] 95.4% | [3] 103% | [4] 116% | [5] 103% | [6] 117% | [7] 94.1% | [8] 97.7% | [9] 96.9% | [10] 98.9%

CCN(CC)c1cc2oc3cc(N)cc(=N)c-3nc2cc1C
inactive: [1] 30.4% | [2] 43.4% | [4] 32.3% | [6] 103% | [7] 50.9% | [8] 24.7% | [9] 37.4%
active: [3] 2.1% | [5] -6.55% | [10] 1.37%

COC(=O)C1=C(C(=O)OC)C23C=C(C)C1C2=C(C)C1(CC1)[C@@](C)(O)C3=O (stereo not given in full)
active: [4] -3.58% | [5] 1.65% | [6] -21.6% | [7] 3.08% | [8] -2.36% | [10] -3.49%
inactive: [1] 66.6% | [2] 92.3% | [3] 12.7% | [9] 23.2%

Cc1ccsc1C(NC(=O)c1ccccc1)c1cc(Cl)c2cccnc2c1O (stereo not given)
inactive: [1] 13.2% | [2] 13.8% | [4] 46.9% | [5] 32% | [6] 16% | [7] 13.1% | [8] 18.8% | [9] 31.5%
active: [3] 8.81% | [10] 7.05%

Cc1ccc(NC(=O)NC(=O)CSc2nc3ccccc3nc2C)cc1
inactive: [1] 45.8% | [2] 57.1% | [3] 72.4% | [4] 100% | [5] 23.3% | [6] 56.2% | [7] 72.2% | [8] 97.4% | [9] 97.6% | [10] 40.6%

C=C1C(=O)O[C@H]2[C@H]1CC/C(CNC(=O)c1cc3cc(OC)ccc3[nH]1)=C\CC[C@@]1(C)O[C@@H]21
inactive: [6] 59.3% | [10] 54.3%
active: [1] -0.374% | [2] -38.4% | [3] -16.4% | [4] -20.4% | [5] -3.23% | [7] -19.8% | [8] -90.7% | [9] -1.38%

CN1CCN(Cc2ccc(NC(=O)c3[nH]ncc3Nc3ncnc4sc5c(c34)CCCC5)cc2)CC1
active: [1] -54.3% | [2] -32.1% | [3] -39.6% | [4] -86.8% | [5] -41.4% | [6] -5.01% | [7] -60.9% | [8] -83.8% | [9] -32.5% | [10] -61.7%

Clc1ccc(C(Cn2ccnc2)OCc2ccsc2Cl)c(Cl)c1 (stereo not given)
inactive: [1] 17.3% | [2] 37.6% | [3] 57.2% | [4] 68.9% | [5] 52.7% | [6] 70.7% | [7] 40.9% | [8] 55.7% | [9] 30.8% | [10] 23.1%

COC(=O)C1CCc2sc3ncnc(Nc4cn[nH]c4C(=O)Nc4ccc(CN5CCN(C)CC5)cc4)c3c21 (stereo not given)
inactive: [3] 16.6% | [5] 23.5% | [8] 11.4% | [10] 54.4%
active: [1] -25.7% | [2] 8.36% | [4] -2.74% | [6] 6.43% | [7] 4.94% | [9] -3.1%

CCN1CCN(c2nc(C)cc(N(CCNc3ccnc4cc(Cl)ccc34)Cc3ccc4c(c3)OCO4)n2)CC1
active: [1] -35.2% | [2] -30.4%
inactive: [3] 16.1% | [4] 78.2% | [5] 34.1% | [6] 74.8% | [7] 42.7% | [8] 20.9% | [9] 22.1% | [10] 36.4%

COc1ccc(C(=O)N2c3ccccc3Sc3ccccc32)c(F)c1
inactive: [1] 23% | [2] 18.6% | [3] 32.3% | [4] 62.1% | [5] 49.2% | [6] 38.3% | [7] 54.8% | [9] 15.9%
active: [8] -7.19% | [10] 1.71%

CC(=O)C1CC(C)CCC1C(C)C (stereo not given)
inactive: [1] 78.9% | [2] 56.3% | [3] 109% | [4] 105% | [5] 61.4% | [6] 108% | [7] 99.2% | [8] 94.7% | [9] 106% | [10] 86.4%

CCOC(=O)C1=C(C)N=C2Sc3cccc(OC)c3N2[C@H]1c1ccccn1
inactive: [1] 96.9% | [2] 106% | [3] 97% | [4] 110% | [5] 96.3% | [6] 99.5% | [7] 101% | [8] 107% | [9] 91.9% | [10] 96.4%

CCC1(/C=N/NC(N)=S)NC(=O)NC1=O (stereo not given)
inactive: [1] 91.1% | [2] 103% | [3] 98.1% | [4] 109% | [5] 109% | [6] 83.9% | [7] 113% | [8] 119% | [9] 104% | [10] 111%

COc1ccc(Nc2ncccc2NC(=O)c2cn(Cc3cccc(Oc4ccccc4)c3)nn2)cc1
inactive: [1] 74.2% | [2] 86% | [3] 87.5% | [4] 105% | [5] 78.7% | [6] 103% | [7] 98.8% | [8] 92% | [9] 95.7% | [10] 76.6%

CC(C)n1c(NCCc2ccc(O)c(O)c2)nc2c1c(=O)n(C)c(=O)n2C
inactive: [1] 87.2% | [2] 77.4% | [3] 104% | [4] 79.2% | [5] 90.9% | [6] 108% | [7] 110% | [8] 102% | [9] 99.5% | [10] 93.1%

CC(=O)CC1CCCC1c1ccc2ccccc2c1 (stereo not given)
inactive: [1] 104% | [2] 103% | [3] 100% | [4] 97.2% | [5] 112% | [6] 101% | [7] 101% | [8] 105% | [9] 100% | [10] 102%

COc1cc2c3c(c1)nc(C)n3CCC2
inactive: [1] 101% | [2] 105% | [3] 96.4% | [4] 102% | [5] 96% | [6] 90.8% | [7] 109% | [8] 109% | [9] 105% | [10] 103%

CCN1CCN(Cc2ccc(NC(=O)Nc3nc(-c4cc(OC)c(OC)c(OC)c4)cs3)cc2C(F)(F)F)CC1
active: [1] -32.6% | [2] -26% | [10] -6.84%
inactive: [3] 14.1% | [4] 71.3% | [5] 14.1% | [6] 36.1% | [7] 49.5% | [8] 22.8% | [9] 40%

CCN(CC)CCCC(C)Nc1cc(-c2ccc(C(F)(F)F)cc2)c(C#N)c2nc3ccccc3n12 (stereo not given)
inactive: [3] 11.8% | [4] 11.7% | [6] 74.3% | [7] 26.1% | [8] 93.5% | [10] 32.2%
active: [1] -17.4% | [2] -19.9% | [5] -27.9% | [9] -19.1%

COc1ccc2c(CCCC(c3ccccc3)c3ccccc3)c3[n+](cc2c1OC)CCc1cc2c(cc1-3)OCO2
active: [1] -35% | [2] -38.8% | [3] -47.6% | [5] -81.3% | [6] -13.4% | [7] 5.13% | [8] -74.6% | [9] -16.8%
inactive: [4] 31.8% | [10] 71.7%

COC(=O)CNC(=O)[C@@H](OC)[C@@H]1Cc2cc3cc(OC4CC(OC5CC(O)C(O)C(C)O5)C(O)C(C)O4)c(C)c(O)c3c(O)c2C(=O)[C@H]1OC1CC(OC2CC(OC3CC(C)(O)C(O)C(C)O3)C(O)C(C)O2)C(O)C(C)O1 (stereo not given in full)
active: [2] 2.86% | [5] 2.95% | [8] 3.71% | [9] -6.65%
inactive: [1] 11.1% | [3] 12.4% | [4] 16.4% | [6] 24.3% | [7] 32% | [10] 88.2%

CCN(CC)C(=O)C[N+](C)(C)CCOC(c1ccccc1)c1ccccc1
inactive: [1] 108% | [2] 114% | [3] 110% | [4] 100% | [5] 89.5% | [6] 107% | [7] 102% | [8] 103% | [9] 112% | [10] 99.1%

COc1ccc(C2CC(=O)c3c(O)c(OC)c(OC)c(OC)c3O2)c(O)c1 (stereo not given)
active: [8] 0.132% | [10] 4.44%
inactive: [1] 23% | [2] 32.7% | [3] 36.5% | [4] 54.2% | [5] 48.9% | [6] 42.9% | [7] 46.3% | [9] 36.5%
